Where “and” joins values, the source holds several entries; their conditions need not be identical. Equal values may be shown once. A structure can be active in one record and inactive in another. Calls of active or inactive are those of the source. How the source made its calls: active means hit-call score of the fitted dose curve at least 0.9, where 1 is the maximum; inactive means score below 0.9.
Tests used:
[1] = read-out: Interleukin-8 (IL8), CXCL8 (gene 3576); test: BSK_CASM3C_IL8: BioMAP Diversity Plus: CASM3C Assay for Interleukin-8 (IL8) Biomarker Activity (AID 2283042); settings: primary human coronary artery smooth muscle cells; actives raise or lower the signal;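 further: IL-8 protein level quantified by ELISA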
[2] = read-out: Human Leukocyte Antigen - DR isotype (HLADR), HLA-DRA (gene 3122); test: BSK_CASM3C_HLADR: BioMAP Diversity Plus: CASM3C Assay for Human Leukocyte Antigen - DR isotype (HLADR) Biomarker Activity (AID 2283043); settings: primary human coronary artery smooth muscle cells; actives raise or lower the signal;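 further: cell-surface HLA-DR protein level quantified by ELISA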
[3] = read-out: Macrophage colony-stimulating factor (MCSF), CSF1 (gene 1435); test: BSK_CASM3C_MCSF: BioMAP Diversity Plus: CASM3C Assay for Macrophage colony-stimulating factor (MCSF) Biomarker Activity (AID 2283044); settings: primary human coronary artery smooth muscle cells; actives raise or lower the signal;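 further: M-CSF protein amount quantified by ELISA after 24 h exposure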
[4] = read-out: Low-density lipoprotein receptor (LDLR), LDLR (gene 3949); test: BSK_CASM3C_LDLR: BioMAP Diversity Plus: CASM3C Assay for Low-density lipoprotein receptor (LDLR) Biomarker Activity (AID 2283045); settings: primary human coronary artery smooth muscle cells; actives raise or lower the signal;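 further: LDLR protein level on the cell surface quantified by ELISA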
[5] = read-out: Monocyte Chemoattractant Protein-1 (MCP1), CCL2 (gene 6347); test: BSK_CASM3C_MCP1: BioMAP Diversity Plus: CASM3C Assay for Monocyte Chemoattractant Protein-1 (MCP1) Biomarker Activity (AID 2283046); settings: primary human coronary artery smooth muscle cells; actives raise or lower the signal;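 further: MCP-1 level quantified by ELISA 24 h after dosing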
[6] = BSK_CASM3C_Proliferation: Cell Proliferation Assessment in the BioMAP Diversity Plus: CASM3C Assay (AID 2283047); settings: primary human coronary artery smooth muscle cells;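 further: sulforhodamine B total protein stain as relative cell number at 560 nm; sub-confluent cells exposed 48 h before staining; fitted both ways against DMSO so gain or loss of cell number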
[7] = read-out: Monokine induced gamma interferon (MIG), CXCL9 (gene 4283); test: BSK_CASM3C_MIG: BioMAP Diversity Plus: CASM3C Assay for Monokine induced gamma interferon (MIG) Biomarker Activity (AID 2283048); settings: primary human coronary artery smooth muscle cells; actives raise or lower the signal;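 further: MIG protein level measured by ELISA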
[8] = read-out: serum amyloid A (SAA), SAA1 (gene 6288); test: BSK_CASM3C_SAA: BioMAP Diversity Plus: CASM3C Assay for serum amyloid A (SAA) Biomarker Activity (AID 2283049); settings: primary human coronary artery smooth muscle cells; actives raise or lower the signal;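 further: SAA protein level quantified by ELISA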
[9] = BSK_CASM3C_SRB: Viability Assessment in the BioMAP Diversity Plus: CASM3C Assay (AID 2283050); settings: primary human coronary artery smooth muscle cells;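 further: total protein by SRB staining as cytotoxicity measure in parallel cultures; cells exposed to compound for 24 h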
[10] = read-out: Thrombomodulin, THBD (gene 7056); test: BSK_CASM3C_Thrombomodulin: BioMAP Diversity Plus: CASM3C Assay for Thrombomodulin Biomarker Activity (AID 2283051); settings: primary human coronary artery smooth muscle cells; actives raise or lower the signal;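 further: thrombomodulin protein level measured by ELISA 24 h after dosing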
[11] = read-out: Tissue Factor, F3 (gene 2152); test: BSK_CASM3C_TissueFactor: BioMAP Diversity Plus: CASM3C Assay for Tissue Factor Biomarker Activity (AID 2283052); settings: primary human coronary artery smooth muscle cells; actives raise or lower the signal;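 further: cell surface tissue factor protein level read by ELISA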
[12] = read-out: Interferon-gamma inducible Protein 10 (IP10), CXCL10 (gene 3627); test: BSK_hDFCGF_IP10: BioMAP Diversity Plus: hDFCGF Assay for Interferon-gamma inducible Protein 10 (IP10) Biomarker Activity (AID 2283053); settings: primary human foreskin fibroblasts; actives raise or lower the signal
Method in brief: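 Primary foreskin fibroblasts, human; 24 h compound exposure; IP-10 by ELISA; bidirectional fit vs DMSO.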

[13] = read-out: Urokinase-type plasminogen activator receptor (uPAR), PLAUR (gene 5329); test: BSK_CASM3C_uPAR: BioMAP Diversity Plus: CASM3C Assay for Urokinase-type plasminogen activator receptor (uPAR) Biomarker Activity (AID 2283054); settings: primary human coronary artery smooth muscle cells; actives raise or lower the signal;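 further: cell-surface uPAR protein level quantified by ELISA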
[14] = read-out: Vascular cell adhesion molecule 1 (VCAM1), VCAM1 (gene 7412); test: BSK_CASM3C_VCAM1: BioMAP Diversity Plus: CASM3C Assay for Vascular cell adhesion molecule 1 (VCAM1) Biomarker Activity (AID 2283055); settings: primary human coronary artery smooth muscle cells; actives raise or lower the signal;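 further: VCAM-1 protein level quantified by ELISA on the cells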
[15] = read-out: Collagen III, COL3A1 (gene 1281); test: BSK_hDFCGF_CollagenIII: BioMAP Diversity Plus: hDFCGF Assay for Collagen III Biomarker Activity (AID 2283056); settings: primary human foreskin fibroblasts; actives raise or lower the signal
Method in brief: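 Human foreskin primary fibroblasts were exposed to test chemicals for 24 h, after which collagen III was quantified by ELISA. Activity was fitted bidirectionally against DMSO as negative control and baseline.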

[16] = read-out: Epidermal growth factor receptor (EGFR), EGFR (gene 1956); test: BSK_hDFCGF_EGFR: BioMAP Diversity Plus: hDFCGF Assay for Epidermal growth factor receptor (EGFR) Biomarker Activity (AID 2283057); settings: primary human foreskin fibroblasts; actives raise or lower the signal
Method in brief: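 hDFCGF system, primary human foreskin fibroblasts; compound 24 h; EGFR measured by ELISA; DMSO = negative control/baseline; bidirectional fitting.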

[17] = read-out: Interleukin-8 (IL8), CXCL8 (gene 3576); test: BSK_hDFCGF_IL8: BioMAP Diversity Plus: hDFCGF Assay for Interleukin-8 (IL8) Biomarker Activity (AID 2283058); settings: primary human foreskin fibroblasts; actives raise or lower the signal
Method in brief: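 hDFCGF human dermal fibroblasts; 24 h chemical exposure; IL-8 by ELISA; bidirectional curve fit vs DMSO baseline; gain or loss of signal scored.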

[18] = BSK_hDFCGF_Proliferation: Cell Proliferation Assessment in the BioMAP Diversity Plus: hDFCGF Assay (AID 2283059); settings: primary human foreskin fibroblasts;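 further: curves fitted for both rise and fall of signal versus DMSO baseline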
Method in brief: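 This proliferation readout used SRB total-protein staining of human foreskin fibroblasts […], normalized to DMSO with bidirectional curve fitting.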

[19] = read-out: Macrophage colony-stimulating factor (MCSF), CSF1 (gene 1435); test: BSK_hDFCGF_MCSF: BioMAP Diversity Plus: hDFCGF Assay for Macrophage colony-stimulating factor (MCSF) Biomarker Activity (AID 2283060); settings: primary human foreskin fibroblasts; actives raise or lower the signal
Method in brief: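 Human foreskin primary fibroblasts were treated with test chemical for 24 h, and M-CSF was then measured by ELISA. Data were fitted bidirectionally against DMSO as the negative control and activity baseline.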

[20] = read-out: Tissue plasminogen activator (tPA), PLAT (gene 5327); test: BSK_BE3C_tPA: BioMAP Diversity Plus: BE3C Assay for Tissue plasminogen activator (tPA) Biomarker Activity (AID 2283041); settings: primary human bronchial epithelial cells; actives raise or lower the signal;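 further: tPA level quantified by ELISA one day after compound addition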
Method in brief: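 Primary human lung bronchial epithelial cultures receive test chemical; after 24 h, tPA is quantified by ELISA, and gain or loss of signal is fitted bidirectionally relative to DMSO baseline.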

Q: Which outcome [1] does the source give for c1ccc2c(c1)oc1ccccc12 here?
A: inactive

Q: What about the outcome [2] of the same compound?
A: inactive

Q: What about the outcome [3] of the same compound?
A: inactive

Q: And the outcome [4]?
A: inactive

Q: What about the outcome [5] of the same compound?
A: inactive

Q: What about the outcome [6] of the same compound?
A: inactive

Q: And the outcome [7]?
A: inactive

Q: And the outcome [8]?
A: inactive

Q: What about the outcome [9] of the same compound?
A: inactive

Q: What about the outcome [10] of the same compound?
A: inactive

Q: And the outcome [11]?
A: inactive

Q: And the outcome [12]?
A: inactive

Q: What about the outcome [13] of the same compound?
A: inactive

Q: And the outcome [14]?
A: inactive

Q: What about the outcome [15] of the same compound?
A: inactive

Q: And the outcome [16]?
A: inactive

Q: And the outcome [17]?
A: inactive

Q: And the outcome [18]?
A: inactive

Q: And the outcome [19]?
A: inactive

Q: For Clc1ccc(C(c2ccc(Cl)cc2)C(Cl)(Cl)Cl)cc1, which outcome [20] is on record?
A: inactive

Q: What about the outcome [1] of the same compound?
A: inactive

Q: What about the AC50 [2] of the same compound?
A: 31.4 µM (active)

Q: What about the AC50 [3] of the same compound?
A: 14.7 µM (active)

Q: What about the AC50 [4] of the same compound?
A: 32.1 µM (active)

Q: And the AC50 [5]?
A: 36.9 µM (active)

Q: What about the AC50 [6] of the same compound?
A: 29.1 µM (active)

Q: What about the outcome [7] of the same compound?
A: inactive

Q: And the AC50 [8]?
A: 33.3 µM (active)

Q: What about the AC50 [9] of the same compound?
A: 27.7 µM (active)

Q: What about the AC50 [10] of the same compound?
A: 6.95 µM (active)

Q: What about the AC50 [11] of the same compound?
A: 33.2 µM (active)

Q: What about the AC50 [12] of the same compound?
A: 14.1 µM (active)

Q: And the AC50 [13]?
A: 20 µM (active)

Q: And the AC50 [14]?
A: 20 µM (active)

Q: And the outcome [16]?
A: inactive

Q: What about the AC50 [17] of the same compound?
A: 27.3 µM (active)

Q: What about the AC50 [19] of the same compound?
A: 10.9 µM (active)

Q: With CCNS(=O)(=O)C(F)(F)C(F)(F)C(F)(F)C(F)(F)C(F)(F)C(F)(F)C(F)(F)C(F)(F)F as the compound, how does the AC50 [1] read?
A: 17 µM (active)

Q: And the outcome [1]?
A: inactive

Q: And the AC50 [2]?
A: 8.6 µM (active)

Q: And the outcome [2]?
A: inactive

Q: And the outcome [3]?
A: inactive

Q: What about the outcome [4] of the same compound?
A: inactive

Q: And the outcome [5]?
A: inactive

Q: What about the outcome [6] of the same compound?
A: inactive

Q: And the outcome [7]?
A: inactive

Q: What about the outcome [8] of the same compound?
A: inactive

Q: What about the outcome [9] of the same compound?
A: inactive

Q: And the AC50 [10]?
A: 24.6 µM (active)

Q: What about the outcome [10] of the same compound?
A: inactive

Q: What about the outcome [11] of the same compound?
A: inactive

Q: What about the AC50 [12] of the same compound?
A: 18 µM (active) and 20.9 µM (active) and 19.8 µM (active)

Q: And the outcome [13]?
A: inactive

Q: What about the AC50 [14] of the same compound?
A: 9.52 µM (active) and 11.7 µM (active) and 5.95 µM (active)

Q: What about the AC50 [15] of the same compound?
A: 5.82 µM (active) and 18.6 µM (active) and 22 µM (active)

Q: And the AC50 [16]?
A: 31.3 µM (active) and 48.5 µM (active)

Q: What about the outcome [16] of the same compound?
A: inactive

Q: And the AC50 [17]?
A: 55.1 µM (active) and 46.4 µM (active)

Q: And the outcome [17]?
A: inactive

Q: And the AC50 [18]?
A: 17.5 µM (active) and 14.4 µM (active) and 19.4 µM (active)

Q: And the AC50 [19]?
A: 17 µM (active) and 22.2 µM (active) and 28.5 µM (active)

Q: What does the source list for ClC1=C(Cl)C2(Cl)C3C(Cl)C=CC3C1(Cl)C2(Cl)Cl (stereo not drawn)?
A: AC50 [1]: 34.6 µM (active); AC50 [2]: 29.3 µM (active); AC50 [3]: 30 µM (active); AC50 [4]: 31.8 µM (active); AC50 [5]: 33.6 µM (active); AC50 [6]: 32 µM (active); AC50 [7]: 31.2 µM (active); AC50 [8]: 30.2 µM (active); AC50 [9]: 32 µM (active); outcome [10]: inactive; AC50 [11]: 29.3 µM (active); AC50 [12]: 8.86 µM (active); AC50 [13]: 31.8 µM (active); AC50 [14]: 30.2 µM (active); AC50 [15]: 6.97 µM (active); outcome [16]: inactive; AC50 [17]: 11.4 µM (active); AC50 [18]: 10.3 µM (active); AC50 [19]: 9.47 µM (active)

Q: Which outcome [1] does the source give for O=Cc1ccco1 here?
A: inactive

Q: And the outcome [2]?
A: inactive

Q: What about the outcome [3] of the same compound?
A: inactive

Q: And the outcome [4]?
A: inactive

Q: And the outcome [5]?
A: inactive

Q: What about the outcome [6] of the same compound?
A: inactive

Q: What about the outcome [7] of the same compound?
A: inactive

Q: And the outcome [8]?
A: inactive

Q: And the outcome [9]?
A: inactive

Q: And the outcome [10]?
A: inactive

Q: And the outcome [11]?
A: inactive

Q: What about the outcome [12] of the same compound?
A: inactive

Q: What about the outcome [13] of the same compound?
A: inactive

Q: What about the outcome [14] of the same compound?
A: inactive

Q: What about the outcome [15] of the same compound?
A: inactive

Q: And the outcome [16]?
A: inactive

Q: And the outcome [17]?
A: inactive

Q: And the outcome [18]?
A: inactive

Q: What about the outcome [19] of the same compound?
A: inactive

Q: With C1=Cc2cccc3cccc1c23 as the compound, how does the outcome [1] read?
A: inactive

Q: And the outcome [2]?
A: inactive

Q: And the outcome [3]?
A: inactive

Q: What about the outcome [4] of the same compound?
A: inactive

Q: What about the outcome [5] of the same compound?
A: inactive

Q: What about the outcome [6] of the same compound?
A: inactive

Q: And the outcome [7]?
A: inactive

Q: What about the outcome [8] of the same compound?
A: inactive

Q: And the outcome [9]?
A: inactive

Q: What about the outcome [10] of the same compound?
A: inactive

Q: What about the outcome [11] of the same compound?
A: inactive

Q: What about the outcome [12] of the same compound?
A: inactive

Q: And the outcome [13]?
A: inactive

Q: And the outcome [14]?
A: inactive

Q: What about the outcome [15] of the same compound?
A: inactive

Q: And the outcome [16]?
A: inactive

Q: And the outcome [17]?
A: inactive

Q: What about the outcome [18] of the same compound?
A: inactive

Q: What about the outcome [19] of the same compound?
A: inactive

Reference: PubChem BioAssay (EPA / NIEHS)
